# Publication PMC4336329 (PLoS ONE, 2015)
# Hit rate of the full screen: of about 310,000 compounds, about 14,000 (4.5%) showed an effect of 50% or more. Effects have a minus sign here. For the sample, strong results were picked, then their nearest neighbours and some compounds at random.
# Target: human ether-à-go-go-related gene (hERG) potassium channel (human, UniProt Q12809)
# Test: primary screen, population patch clamp on CHO cells stably expressing hERG; higher = less effect of the substance
# 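Note: peak tail current of the secondary pulse compared with the same well before compound.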
# Sequence of human ether-à-go-go-related gene (hERG) potassium channel (Q12809 whole entry, looked up): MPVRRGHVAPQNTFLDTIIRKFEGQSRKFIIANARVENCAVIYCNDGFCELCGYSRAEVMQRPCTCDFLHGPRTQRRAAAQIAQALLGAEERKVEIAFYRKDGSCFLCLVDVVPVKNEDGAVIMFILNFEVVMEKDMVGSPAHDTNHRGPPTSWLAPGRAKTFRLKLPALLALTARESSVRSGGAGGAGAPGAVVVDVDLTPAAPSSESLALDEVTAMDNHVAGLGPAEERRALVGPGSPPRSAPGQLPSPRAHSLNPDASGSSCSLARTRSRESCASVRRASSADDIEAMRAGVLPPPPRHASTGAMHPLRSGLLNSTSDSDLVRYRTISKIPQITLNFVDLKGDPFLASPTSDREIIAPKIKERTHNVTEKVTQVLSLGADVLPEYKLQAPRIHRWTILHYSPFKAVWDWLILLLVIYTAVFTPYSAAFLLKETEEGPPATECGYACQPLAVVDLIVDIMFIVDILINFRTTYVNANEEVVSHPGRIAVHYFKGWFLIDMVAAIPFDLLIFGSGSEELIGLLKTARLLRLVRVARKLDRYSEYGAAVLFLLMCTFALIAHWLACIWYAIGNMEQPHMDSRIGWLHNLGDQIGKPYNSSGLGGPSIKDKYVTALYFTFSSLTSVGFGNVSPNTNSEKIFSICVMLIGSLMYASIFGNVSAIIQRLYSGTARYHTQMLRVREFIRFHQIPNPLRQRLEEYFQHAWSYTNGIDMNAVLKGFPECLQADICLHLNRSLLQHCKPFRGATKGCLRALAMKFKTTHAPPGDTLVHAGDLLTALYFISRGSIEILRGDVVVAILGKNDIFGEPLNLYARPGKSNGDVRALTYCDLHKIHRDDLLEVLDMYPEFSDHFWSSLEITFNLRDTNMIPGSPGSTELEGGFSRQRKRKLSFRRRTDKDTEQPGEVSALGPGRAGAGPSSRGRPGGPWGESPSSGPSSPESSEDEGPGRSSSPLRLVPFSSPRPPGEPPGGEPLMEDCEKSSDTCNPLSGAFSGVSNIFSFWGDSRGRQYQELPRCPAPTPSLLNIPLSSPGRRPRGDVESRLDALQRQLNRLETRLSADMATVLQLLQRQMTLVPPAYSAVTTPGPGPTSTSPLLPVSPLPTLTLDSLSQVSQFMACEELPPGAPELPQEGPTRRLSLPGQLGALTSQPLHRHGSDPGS
row,SMILES,"hERG current change (%, negative = inhibition) at 10uM"
1,O=C(NCCN1CCOCC1)c1ccccc1N1C(=O)[C@@H]2Cc3c([nH]c4ccccc34)C(c3ccc(F)cc3)N2C1=O (some centres unmarked),-47.2%
2,O=C(OCC(=O)N1CCN(c2ccccc2)CC1)c1ccccc1[N+](=O)[O-],-28.8%
3,COc1cc2[nH]c(=O)n(Cc3ccc(C(=O)NC4CCN(Cc5ccccc5)CC4)cc3)c(=O)c2cc1OC,17.6%
4,O=C(C[n+]1cc(Br)cc2ccccc21)c1ccc(Br)cc1.[Br-],-83.3%
5,O=C(c1ccco1)N1CCN(Cc2cc(=O)c(OCc3ccccc3)co2)CC1,-25.5%
6,O=C(Nc1ccc(Br)cc1F)c1ccc2c(c1)OCCO2,12.3%
7,Cc1nn(Cc2ccc(Cl)cc2)c(C)c1NC(=O)CCCn1nc([N+](=O)[O-])c(Cl)c1C,-64%
8,Cc1ccccc1NC(=S)/C(=C(\[O-])c1ccc(C)c([N+](=O)[O-])c1)[n+]1ccccc1,-1.7%
9,O=C(CN1CCN(c2ccccn2)CC1)Nc1ccc([N+](=O)[O-])cc1C(=O)Nc1ccccc1F,-34.7%
10,CN1/C(=C/C2CC(=O)NC2=O)C(C)(C)c2ccccc21 (centres unmarked),3.26%
11,COc1ccc(NC(=O)CSc2nnc(Cc3cccn3C)n2-c2ccc(F)cc2)cc1,-21.7%
12,CCOC(=O)C1CCCNC1=O (centres unmarked),14.8%
13,c1ccc(CSc2ccc(-c3cccnc3)nn2)nc1,6.82%
14,CC(C)CNC(=O)CSc1nc2nn(-c3ccccc3)c(=O)c-2c2n1CCCCC2,-18%
15,CCOC(=O)N1CCN(C(=O)C2CCN(C(=O)c3ccc(C(C)(C)C)cc3)CC2)CC1,-31%
16,C#Cc1ccc(CN2CCC(C(=O)Nc3ccc(Oc4ccccc4)nc3)CC2)cc1,-72.3%
17,COc1cccc(C(c2sc3ncnn3c2O)N2CC(C)OC(C)C2)c1 (centres unmarked),0.441%
18,COc1ccc(S(=O)(=O)NCC(c2ccc(F)cc2)N2CCN(C)CC2)cc1 (centres unmarked),-36.4%
19,CCC(c1nnnn1CCOC)N1CCN(Cc2ccccc2OC)CC1.Cl (centres unmarked),-6.05%
20,CCCCSc1nnc(C)c(=O)[nH]1,3.25%
21,CCOC(=O)N1CCC(N2Cc3cccc(C(=O)NCc4ccc(C)cc4)c3C2=O)CC1,-42.6%
22,CCCC(=O)Nc1nnc(CC(=O)N2CCCC2)s1,7.72%

row,SMILES,"hERG current change (%, negative = inhibition) at 10uM"
1,CC(CN1CCCCC1)OC(=O)/C=C/c1ccccc1.Cl (centres unmarked),-71%
2,O=C(Nc1cnn(Cc2ccc(F)cc2)c1)c1cnccn1,-3.09%
3,CCS(=O)(=O)N1CCC(N2CCN(c3ccccc3)CC2)CC1,-10.9%
4,NC(=O)C1CCN(CC(=O)Nc2cccnc2Cl)CC1,19.4%
5,O=C(CNC1CCCCC1)N1CCC2(CC1)OCCO2.O=C(O)C(=O)O,21.4%
6,CCN(CC)C(=O)C1CCN(Cc2ccc(OCc3ccccc3)cc2)CC1.O=C(O)C(=O)O,-48.7%
7,c1ccc2c(c1)CCCN2Cc1nnnn1CC1CCCO1 (centres unmarked),7.06%
8,CCN(CCn1cccn1)C(=O)CCc1nnc(CCCc2ccccc2)o1,-37%
9,O=C(NCC1CCCO1)c1onc(CSc2ccc(F)c(F)c2)c1C(=O)O (centres unmarked),1.63%
10,CC(C)N1CCC2(CC1)N=C(c1ccc3c(c1)OCO3)CC(c1cc(Cl)ccc1O)N2 (centres unmarked),-67.1%
11,CCOC(=O)C1CCN(C(=O)c2cc3c(=O)n4cccc(C)c4nc3s2)CC1,-15.5%
12,COC(=O)c1sccc1NC(=O)c1c(C)c(-c2cccc(Cl)c2)nc2ccccc12,16.7%
13,COC(=O)c1cccc(NC(=O)c2ccc3c(c2)C(=O)N(CC2CCCO2)C3=O)c1 (centres unmarked),-24.3%
14,CC1C(c2ccccc2)=NNc2nc3c(c(=O)n(C)c(=O)n3C)n21 (centres unmarked),3.99%
15,O=C(COc1ccc(Cl)cc1Cl)N1CCN(C(=O)c2ccco2)CC1,20.6%
16,O=C(COC(=O)c1cccc(Oc2ccccc2)c1)NCc1ccco1,3.19%
17,O=C(O)CCC(NS(=O)(=O)c1ccc(N2CCCC2=O)cc1)C(=O)O (centres unmarked),-7.11%
18,CC1(C)C(=O)NCCN1C(=O)CC1C(=O)NCCN1CC(c1ccccc1)c1ccccc1 (centres unmarked),12%
19,CCCCCCCN1CCC(=O)N([C@H](CO)CC(C)C)CC1,-63%
20,Cc1ccccc1-n1c(SCC(=O)NCc2cccs2)nc2ccccc2c1=O,-17.4%
21,Cc1c2cnn(CC(=O)NCCCN3CCCCC3)c(=O)c2c(C)n1Cc1ccccc1,9.96%
22,CCOC(=O)C1CCCN(C2CCN(Cc3nc(-c4ccccc4)no3)CC2)C1 (centres unmarked),-56.5%
